Assay outcomes from PubChem BioAssay.
Sampled rows, rich in hits. Any-hit rate of the full collection: about 11%.
USP30 inh: inhibitors of human USP30 deubiquitinase | purified USP30, Ub-rhodamine cleavage fluorescence | 47,000 compounds, 5.3% hits | inhibition, % at 25 µM | AID 1645860, 2021
USP28 block: inhibitors of human USP28 deubiquitinase; inhibition, % at 25 µM; Ubiquitin carboxyl-terminal hydrolase 28 (Homo sapiens), Q96RU2; purified USP28, Ub-rhodamine cleavage fluorescence, 30 min; 47,000 compounds, 3% hits
USP17 block: inhibitors of human USP17 deubiquitinase; Ubiquitin carboxyl-terminal hydrolase 17-like protein 5 (Homo sapiens), A8MUK1; purified USP17, Ub-rhodamine cleavage fluorescence, 3 h; inhibition, % at 50 µM; 47,000 compounds, 6.5% hits; AID 1645855, 2021
Target sequence (A8MUK1 whole entry, looked up): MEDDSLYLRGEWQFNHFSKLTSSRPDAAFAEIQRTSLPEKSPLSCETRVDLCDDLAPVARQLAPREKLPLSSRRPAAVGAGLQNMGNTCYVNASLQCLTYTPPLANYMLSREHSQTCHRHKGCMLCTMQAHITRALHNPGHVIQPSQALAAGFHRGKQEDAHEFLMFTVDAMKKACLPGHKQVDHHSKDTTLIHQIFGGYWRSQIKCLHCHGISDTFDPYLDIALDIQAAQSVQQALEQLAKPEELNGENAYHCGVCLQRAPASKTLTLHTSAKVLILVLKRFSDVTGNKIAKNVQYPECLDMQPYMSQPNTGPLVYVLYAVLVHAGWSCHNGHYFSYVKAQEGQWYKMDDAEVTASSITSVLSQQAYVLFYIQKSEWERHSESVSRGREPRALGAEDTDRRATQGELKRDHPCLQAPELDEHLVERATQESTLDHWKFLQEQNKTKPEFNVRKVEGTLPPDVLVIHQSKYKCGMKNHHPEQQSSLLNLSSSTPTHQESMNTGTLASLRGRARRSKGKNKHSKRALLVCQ
Active calls of the source: *; i = inactive; nt = not tested or not shown. Rule as the data show it: active = inhibition above about 30%; inactive = the rest.

SMILES	USP30 inh	USP28 block	USP17 block
CN1C(=O)c2cccnc2Sc2cc(NC(=O)Cc3cccc(F)c3)ccc21	-16	-11	-2
CCC/C=C/CC1C/C=C/C=C(C)/C=C\C=C/C(O)C(O)/C=C(C)/C=C\C=C\C(=O)N1 (configuration not stated)	-205	-47	-76
Cc1ccc(-n2nnc(C(N)=O)c2C)cc1C	22	0	1
O=C(c1ccc(N2C(=O)CCS2(=O)=O)cc1)N1CCN(c2ccccc2F)CC1	18	10	9
COc1cc(OC)c(NC(=O)c2cc(-c3ccccn3)n[nH]2)cc1Cl	15	2	-4
COc1ccc(C)cc1NC(=O)C(NS(=O)(=O)c1ccc2c(c1)CCN2C(C)=O)C(C)C (configuration not stated)	54*	13	27
Cc1ccc(NC(=O)c2ccccc2)c(=O)n1CC(=O)N1CCN(c2ccccc2F)CC1	30*	9	nt
CC1CCN(C(=O)c2cnc3ccccc3c2S(=O)(=O)c2ccc(Cl)cc2)CC1	38*	20	19
COc1ccc(N2CCn3c(SCC(=O)Nc4cccc(C(F)(F)F)c4)nnc32)cc1	6	-7	-7
Cc1ccccc1CNC(=O)CN1C(=O)C2CCCN2C(=O)c2cccc(C)c21 (configuration not stated)	37*	14	12
CCCc1nc2sc3c(SCC(=O)N(c4ccccc4)c4ccccc4)ncnc3c2c2c1COC(C)(C)C2	-2	-3	5
CCc1ccccc1NC(=O)c1cn(-c2ncccc2-c2nc(C)no2)cn1	12	1	3
Cn1nc(-c2ccccc2)c(C#N)c1Sc1cccc(C(F)(F)F)c1	-9	17	-3
O=C(c1cccnc1)N1CCO[C@@H]2CC(COCc3ccccn3)C[C@H]21 (some centres not stated)	2	0	1
O=C(CCc1ccccc1)N1CCN(c2nc3c(Cl)cccc3s2)CC1	38*	21	26
COc1ccccc1N(C)S(=O)(=O)c1ccc(C(=O)Nc2cccc(-n3cnnn3)c2C)cc1	28	23	35*
CC1=C(C(=O)Nc2ccccc2C)C(c2cccc(OCc3ccccc3)c2)n2ncnc2N1 (configuration not stated)	21	13	2
Cc1cccc(C(C)C)c1NC(=O)CN1c2ccc(F)cc2-c2ccccc2S1(=O)=O	30*	5	3
O=C(NCCc1ccc(F)cc1)c1cc2c([nH]c1=O)CCCC2	-1	-12	42*
CC1=C(C(=O)NCc2ccccc2)C(c2cccc(OCc3ccc(F)cc3)c2)n2ncnc2N1 (configuration not stated)	18	6	9
COc1cccc2[nH]c(C(=O)N3CCC(n4c(C)nc5cccnc54)CC3)cc12	0	3	-4
CCc1cccc(NC(=O)CSC2=NS(=O)(=O)c3ccccc3N2CC)c1	24	16	-3
COc1ccccc1CNC(=O)C(=O)c1cn(CC(=O)N2CCCCC2)c2ccccc12	26	13	16
COc1cccc2cc(-c3csc(N)n3)oc12	-22	18	-10
Cc1cccc(NC(=O)CNC(=O)[C@@H]2Cc3ccccc3CN2)c1	-29	-7	-8
SMILES	USP30 inh	USP28 block	USP17 block
CN(CCc1ccccc1)c1nccc(N2CCN(C(=O)c3ccc4c(c3)CCO4)CC2)n1	3	4	-4
Cc1ccccc1Cn1cc(S(=O)(=O)N2CCCCCC2)ccc1=O	37*	10	21
CC(=O)N1CCCSc2ccc(S(=O)(=O)NCCCN3CCCC3=O)cc21	18	2	0
O=C(Nc1ccc(-c2nccs2)cc1)c1ccccc1Cl	-10	8	-22
COc1cccc(NC(=O)c2ccc(F)cc2Cl)c1	3	54*	0
CCn1cc(C(=O)Nc2ccccc2C)c(=O)c2ccc(C)nc21	-148	-31	-11
CC1CCN(c2ccc3nnc(CCC(=O)NCCN4CCOCC4)n3n2)CC1	17	9	13
CC1=C(C(=O)N2CCCCC2)C(c2ccc(F)cc2)n2c(nc3ccccc32)N1 (configuration not stated)	-6	0	8
Fc1ccc(Cl)cc1-c1nnc(-c2ccc(-n3ccnc3)nc2)o1	46*	16	48*
c1ccc(-c2nnc3ccc(SCc4ccccn4)nn23)cc1	24	31*	0
COc1ccc(C(=O)Nc2cnc(N3CCCCC3)nc2)cc1	-31	38*	-13
Cc1ccc(C(CNC(=O)C(=O)Nc2ccc(C(N)=O)cc2)N2CCN(C)CC2)cc1 (configuration not stated)	17	3	4
O=C(Nc1ccccc1)C1COc2ccccc2C1 (configuration not stated)	29	7	32*
CC(=O)c1cc2c(cc1NC(=O)c1oc3c(c1C)-c1[nH]ncc1CC3)OCO2	-34	10	43*
CC(C)c1nc2sc3c(SCC(=O)N(c4ccccc4)c4ccccc4)ncnc3c2c2c1COC(C)(C)C2	32*	7	14
Cc1ccnc(SCc2cc(=O)n3[nH]c(C)c(-c4ccccc4)c3n2)n1	10	-4	-15
Cc1nc2nc[nH]n2c(=O)c1CCC(=O)NCc1ccccc1	1	-4	0
O=C(COc1ccccc1[N+](=O)[O-])Nc1cccc(-c2nc3ccccc3[nH]2)c1	15	-1	-51
CC(=O)Nc1ccc(NC(=O)C2CCC(CNS(=O)(=O)c3ccc(F)cc3)CC2)cc1 (configuration not stated)	31*	18	9
CCN(CC)c1ccc(CNc2nc(-c3cccnc3)nn2S(C)(=O)=O)cc1	-4	4	-2
Cn1cccc1C(=O)Nc1cnn(-c2ncc(N3CCCC3)cn2)c1	-109	-17	31*
Cc1ccc(N2CC(c3nnc(NC(=O)Cc4ccc(F)cc4)s3)CC2=O)cc1C (configuration not stated)	12	5	7
CCn1cc(S(=O)(=O)N2CCCCCC2c2nn(C)cc2Cl)c(C)n1 (configuration not stated)	11	-18	1
COc1ccc(NC(=O)c2sc3nc(-c4cccc([N+](=O)[O-])c4)cn3c2C)cc1OC	6	-8	44*
CCN(CC)c1nc2ccsc2c(=O)n1CC(=O)NCc1ccccc1Cl	0	10	7
SMILES	USP30 inh	USP28 block	USP17 block
CCOC(=O)c1cnn(-c2ccc(C(=O)NCCCN3CCCCCC3)cc2)c1N	-116	-30	10
O=S1(=O)c2ccccc2O[C@H]2CCN(c3ncc(F)cn3)CC[C@@H]2N1CC1CC1	-2	4	-7
Cc1ccc(CSc2nc(C)nc3c2c(=O)n(C)c(=O)n3C)cc1	6	2	8
COc1ccc(-c2noc(CN(C(=O)C(c3ccccc3)c3ccccc3)C(C)C)n2)cc1	5	-2	-5
O=C(Nc1ccc(F)c(Cl)c1)c1ccc(N2CCCC2)nn1	-9	-9	-17
Cc1nccc(N2CCC(c3c(C(=O)N(C)C)sc4nccnc34)CC2)n1	30*	8	8
CC(CNC(=O)c1cnn2c3c(cnc12)CCCC3)c1ccccc1 (configuration not stated)	31*	24	13
COc1ccc(Cn2ccc3nc(N4CCCCC4)ncc3c2=O)cc1	28	15	71*
